Screening results (PubChem)
Most compounds without a hit are left out; they make up all but 19% or so of the library.
TDP1 cell noCPT: qHTS for Inhibitors of human tyrosyl-DNA phosphodiesterase 1 (TDP1): qHTS in cells in absence of CPT; DT40 Tdp1-/- hTDP1 cells, no CPT, ATP luminescence, 48 h; Potency, µM (doses to about 46.2 µM), for inactives: at the top dose activity change, negative = growth inhibition, actives largely listed as inhibitors; hit rate 15% among 420,000; AID 686978, 2013; further: nearly all actives have a fitted effect of over 55% in size
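Seeded 400 DT40-hTDP1 cells/well (vehicle DMSO, no 20 nM CPT); pinned compounds; ≥48 hr at 37 °C; CellTiter-Glo luminescence as viability measure.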
RORg inh: inhibitors of mouse ROR gamma transcriptional activity. Potency, µM (doses to about 53.6 µM), for the others: at the top dose activity change, negative = inhibition, most hits filed as inhibitors. AID 2551. hit rate 5.4% among 310,000. Drosophila S2 Gal4-RORgamma UAS-luciferase reporter, 20 h; further: nearly all actives have a fitted effect of over 60% in size
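In this cell-based reporter format, copper sulfate (700 uM final) drives Gal4–ROR gamma fusion expression from a metallothionein promoter in Drosophila Schneider cells; compounds preincubated 1 hr, reporter read after 20 hr at ambient temperature.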
Gal4-VP16 FLuc: inhibits Gal4-VP16 luciferase reporter, ROR gamma counter-screen; Potency, µM (doses to about 53.6 µM), for inactives: at the highest dose activity, negative = inhibition, actives largely listed as inhibitors; Drosophila S2 Gal4-VP16 UAS-luciferase, luminescence, 20 h; hit rate 3.5% among 310,000;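 further: Gal4-VP16 expression switched on by copper sulfate through the metallothionein promoter; nearly all actives have a fitted effect of over 50% in size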
TDP1 cell CPT: growth inhibition of DT40 Tdp1-/-;hTDP1 cells with camptothecin (screen for TDP1 inhibitors) | chicken DT40 Tdp1-/-;hTDP1 cells + 20 nM CPT, ATP luminescence, 48 h | Potency, µM (highest dose often 46.2 µM), for inactives: at the highest dose activity change, negative = growth inhibition, hits mostly inhibitors | hit rate 12% among 420,000; further: nearly all actives have a fitted effect of over 55% in size
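Chicken DT40 Tdp1-/- cells stably complemented with human TDP1 were seeded at 400 cells/well in medium containing 20 nM camptothecin, exposed to pin-transferred compounds, and grown at 37 °C for at least 48 hr. Viability was read as ATP luminescence.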
TDP1 inh: inhibitors of human tyrosyl-DNA phosphodiesterase TDP1; Q9NUW8; Potency, µM (highest dose often 130 µM), without a hit: at the top dose activity change, negative = inhibition, hits mostly inhibitors; hit rate 0.28% among 350,000; recombinant TDP1, AlphaScreen DNA substrate cleavage; further: nearly all actives have a fitted effect of over 40% in size
Target sequence (Q9NUW8 whole entry, looked up): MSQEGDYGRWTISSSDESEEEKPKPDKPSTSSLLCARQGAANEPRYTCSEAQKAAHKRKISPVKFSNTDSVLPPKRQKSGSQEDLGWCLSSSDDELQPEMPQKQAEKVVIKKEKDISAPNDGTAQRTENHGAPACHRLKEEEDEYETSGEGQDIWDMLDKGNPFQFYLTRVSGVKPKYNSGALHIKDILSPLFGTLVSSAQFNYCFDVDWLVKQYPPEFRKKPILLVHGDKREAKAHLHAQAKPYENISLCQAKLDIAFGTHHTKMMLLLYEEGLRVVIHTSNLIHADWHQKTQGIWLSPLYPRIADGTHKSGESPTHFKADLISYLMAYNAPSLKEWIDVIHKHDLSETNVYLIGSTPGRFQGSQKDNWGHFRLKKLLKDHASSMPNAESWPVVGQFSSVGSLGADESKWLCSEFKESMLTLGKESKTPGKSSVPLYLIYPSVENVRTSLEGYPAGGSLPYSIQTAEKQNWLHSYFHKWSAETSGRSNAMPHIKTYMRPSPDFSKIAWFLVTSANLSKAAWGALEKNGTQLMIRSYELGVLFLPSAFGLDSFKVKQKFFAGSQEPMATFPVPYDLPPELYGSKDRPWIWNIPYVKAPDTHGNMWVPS
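E. coli-derived human Tdp1, 1 nM final. Cpd preinc 15 min RT; substrate 15 nM final, 5 min RT; AS bead mix 10 ug/ml final, 10 min RT. Signal loss = tyrosine-FITC cleavage. No-enzyme wells = max signal.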
An asterisk follows results filed as active; ? = inconclusive; nt = not tested or not shown; [ ] = remark or other dose. The call rests on the fitted dose curve; in most records, active means well fitted curve in the direction sought with a large enough effect; inconclusive means small, poorly fitted or top-dose-only effect, or another doubt; inactive means no such curve, though single readings can be large; an effect the other way counts as inactive or inconclusive. On the % scale 0 is the no-effect control and ±100 the full control effect; potency means the concentration at half of the fitted maximal effect.

SMILES | TDP1 cell noCPT | RORg inh | Gal4-VP16 FLuc | TDP1 cell CPT | TDP1 inh
O=C(COc1ccc(F)cc1Cl)Nc1cccc(S(=O)(=O)N2CCCC2)c1 | -26% | nt | nt | ? | 0%
CCC(C(=O)OC)n1cnc2c(nnn2-c2cccc(OC)c2)c1=O (centres undefined) | -18% | 21% | 1% | -8% | nt
CC(=O)Nc1ccc(-c2nnc3n(CC(C)C)c(=O)c4ccccc4n23)cc1 | ? | nt | nt | ? | 6%
O=C(OCc1cccc([N+](=O)[O-])c1)c1cccnc1 | -2% | 2% | -1% | 1% | -4%
COc1ccc(OC2C(=O)N(CCc3ccc(OC)c(OC)c3)C2c2ccc3c(c2)OCO3)cc1 (centres undefined) | 13µM* | 22% | -6% | 18µM* | 6%
CS(=O)(=O)N(CC(=O)N1CCN(Cc2ccc3c(c2)OCO3)CC1)Cc1ccc(Cl)cc1 | ? | -20% | 10µM* | 11µM* | 0%
O=CNNC(=O)c1cccc([N+](=O)[O-])c1 | 15% | -9% | 4% | 8% | -13%
Cc1[nH]c2ccccc2c1/C=C/c1nc2ccccc2c(=O)[nH]1 | 10µM* | -64% | ? | ? | 1%
Cc1ccc(N=Cc2c(O)n(C)c(=O)n(C)c2=O)nc1 | -2% | -11% | 0% | -5% | -11%
COC(=O)CN1CC(=O)N(c2ccccc2)C1=S | -2% | 1% | 0% | 17% | -3%
CC(C)C[C@@H](CNCC(=O)[C@H](CC(C)C)NC(=O)c1[nH]cnc1C(=O)N[C@@H](C)CN)NC(=O)c1nc[nH]c1C(=O)N[C@@H](Cc1ccccc1)C(=O)O | -5% | nt | nt | ? | nt
CN(C)c1ccc(CNC(=O)CN(C)S(=O)(=O)c2cccc3cccnc23)cc1 | -2% | -1% | 5% | 3% | 4%
Cc1cc(C)c2cc(CN(CCO)C(=O)Nc3ccc(F)cc3)c(=O)[nH]c2c1 | -10% | 36% | 11% | -27% | 8%
c1ccc(-n2nnnc2Sc2ncnc3sc4c(c23)CCCC4)cc1 | 3.3µM* | ? | ? | 4.1µM* | -3%
O=C(COC(=O)Cc1cccs1)Nc1cc(S(=O)(=O)N2CCOCC2)ccc1Cl | -9% | nt | nt | -7% | -4%
Cc1cc(C)cc(NC(=O)Cn2c(C)cc(C)c(C#N)c2=O)c1 | -15% | nt | nt | 6% | -4%
CC(=O)c1cccc(NC(=O)Nc2cc3c(cc2N2CCCC2)n(C)c(=O)n3C)c1 | ? | nt | nt | ? | 10%
CCc1noc(C)c1C(=O)Nc1cc(S(=O)(=O)N(CC)CC)ccc1N1CCCC1 | -11% | nt | nt | -1% | nt
CCCCN1CC[C@H]2C=CC[C@@H](C(=O)Nc3ccc(Cl)c(C(F)(F)F)c3)[C@H]2C1=O | 10µM* | nt | nt | ? | nt
Cc1ccc(O)c(C(=O)c2cnc3c(c2)c(-c2ccc(F)cc2)c(C#N)c(=O)n3C)c1 | 21µM* | 32% | -20% | 18µM* | 8%
c1ccc(Cn2nnc3c(NCc4ccc5c(c4)OCO5)ncnc32)cc1 | ? | -1% | 2% | ? | 6%
CCCCC(=O)Nc1nnnn1CCC | -12% | 14µM* | ? | 14% | 3%
O=C(NCCN1CCC(n2c(=O)[nH]c3ccccc32)CC1)c1ccc(F)c(C(F)(F)F)c1 | 26µM* | nt | nt | ? | nt
CN(C)S(=O)(=O)c1cccc(NC(=S)N/N=C/c2ccco2)c1 | 5.8µM* | 1.1µM* | 3.2µM* | 4.6µM* | 10%
CCOc1ccccc1NC(=O)c1ccccc1-c1nc(-c2ccccc2OC)no1 | 9.2µM* | 38% | 0% | 16µM* | 9%
SMILES | TDP1 cell noCPT | RORg inh | Gal4-VP16 FLuc | TDP1 cell CPT | TDP1 inh
COc1ccc(-n2c(SCC(=O)NC3CCCCC3)nc3c([nH]c4ccccc43)c2=O)cc1 | 21µM* | nt | nt | ? | -2%
CCCC(=O)N(C)c1ccc(/C=C2\C=Cc3ccccc32)cc1 | 2.2µM* | nt | nt | 3.2µM* | nt
COc1ccc(F)cc1S(=O)(=O)N1CCC2(CC1)OCCN2S(=O)(=O)c1ccccc1 | -69% | nt | nt | ? | -1%
N/C(=N\OC(=O)c1ccc([N+](=O)[O-])cc1Cl)c1ccccn1 | ? | 10µM* | 11µM* | -30% | nt
S=C(NCCc1ccccc1)N/N=C/c1cccc(Cl)c1Cl | 6% | 22µM* | ? | -4% | -3%
CCOC(=O)N1CCN(C(=O)C[C@@H]2C[C@@]3(C(=O)OCC)CCCC=C3N(Cc3ccco3)C2=O)CC1 | ? | nt | nt | -15% | nt
CCOc1ccccc1N1CCN(c2nc(N)c(C#N)c(CC#N)c2C#N)CC1 | 21µM* | 0% | -9% | ? | 11%
Cc1cc(C)nc(SCCn2c(N(C)Cc3ccccc3)nc3c2c(=O)n(C)c(=O)n3C)n1 | ? | 32% | 5% | ? | 1%
Cc1cc(C)cc(OCC(=O)Nc2nc3c(s2)CC(C(C)(C)C)CC3)c1 (centres undefined) | 23µM* | nt | nt | 18µM* | 6%
Cc1ccc(CNC(=O)c2ccc(-n3c(C)cc4c3CCCC4)cc2)cc1 | ? | nt | nt | ? | 1%
CC1=C(C(N)=O)C(c2ccccc2)n2nc(-c3cccc(C)c3)nc2N1 (centres undefined) | -5% | -28% | 0% | -3% | 4%
COc1cc2nc(N3CCN(C(=O)[C@H]4CCCO4)CC3)nc(N)c2cc1OC | 0% | -4% | -5% | 36% | 8%
O=C(NCc1ccc(Cl)cc1)c1cc(-c2ccc(F)cc2)on1 | 5% | nt | nt | -14% | -1%
COc1cc2cnc(-c3ccccc3)c(-c3ccc([N+](=O)[O-])cc3)c2cc1OC | ? | nt | nt | ? | 5%
COCCN1CCn2c(nc3cc(NC(=O)NC4CCCCC4)ccc32)C1 | 16µM* | 0% | -5% | ? | 6%
O=C1CC(c2ccc(S(=O)(=O)NCc3ccccc3)cc2)CN1 (centres undefined) | -12% | -7% | 5% | -21% | 2%
CCC(=O)NC(C)C(c1cccs1)N1CCOCC1 (centres undefined) | -28% | nt | nt | -32% | nt
